Laboratory results taken from PubChem BioAssay (NCI).
Where “and” joins values, the source holds several entries; their conditions need not be identical. Identical values can stand only once. Compounds without any hit were thinned out: in the full panel of roughly 83,000, 20% have a hit.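 Percent growth is the endpoint: 0 to 100 indicates growth inhibition (40 means 60% inhibition), 0 means no net growth, and negative values indicate cell death.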 Calls of active or inactive are those of the source. How the source made its calls: active means growth percent below 10; inactive means the rest.

test system: HL-60(TB) leukemia; experiment: NCI-60 one-dose screen, 48 h (100 = growth as untreated, 0 = no growth, -100 = all killed); conditions: 10 µM unless noted

| SMILES | growth |
| --- | --- |
| O=Nc1c(O)ccc2ccccc12 | -26.3% (active) and 74% (inactive) |
| O=C(CN1CCCCC1)Nc1nc(-c2cc3ccccc3oc2=O)cs1 | 93.8% (inactive) |
| O=[N+]([O-])c1ccc(NS(=O)(=O)c2cc(Cl)ccc2Cl)c2ccccc12 | 33.4% (inactive) |
| CCCCNCCC(O)c1cc2ccc(C(F)(F)F)cc2c2cc(C(F)(F)F)ccc12 (centres undefined) | -62.1% (active) |
